The record followed here is ChEMBL document CHEMBL1157539, “Thousands of chemical starting points for antimalarial lead identification” (Nature, 2010).

Holding throughout (type): functional
In test [1] the test system is Plasmodium falciparum. In words: GSK_TCMDC: Inhibition of Plasmodium falciparum 3D7 in whole red blood cells, using parasite LDH activity as an index of growth. Test compounds present at 2uM.
Test [2] deals with Plasmodium falciparum. In words: GSK_TCMDC: Inhibition of Plasmodium falciparum Dd2 in whole red blood cells, using parasite LDH activity as an index of growth. Test compounds present at 2uM.
The next test relates to HepG2. In words: GSK_TCMDC: Percent inhibition of human HepG2 cell line. Test compounds present at 10uM.

The Inhibition is the share of the control response that was lost under treatment. Read a low Inhibition as a weak effect. Turning to `CN(C)CCCOc1ccc(CCCCc2ccc(Cl)cc2C(=O)c2ccccc2)cc1.O=C(O)C(=O)O`, the Inhibition in the test on Plasmodium falciparum [1] stood at 92%; in the test on Plasmodium falciparum [2], 8%; with HepG2 it was 8%.

For `CCCN(CCC)C(=S)N/N=C1/C(=O)Nc2ccccc21`, the Inhibition with Plasmodium falciparum [1] came to 97%; in the test on Plasmodium falciparum [2], 86%; with HepG2, 28%.

On to `Cc1nn(C)c(C)c1CN(Cc1nc(-c2cccc(Oc3ccccc3)c2)oc1C)C1CC1`, for which the Inhibition with Plasmodium falciparum [1] is listed as 100%; in the test on Plasmodium falciparum [2] it was 98%; in the test with HepG2, 7%.

As for `O=C(Nc1cccc(-c2ccc(-c3nc4cc(C(F)(F)F)ccc4[nH]3)cc2)c1)c1c[nH]cn1`, the Inhibition in the test on Plasmodium falciparum [1] is 91%; in the test with Plasmodium falciparum [2], 21%; in the test with HepG2, 16%.

`O=C(/C=C/c1ccc(C(F)(F)F)cc1)NCCCCCN1CCCN(C(=O)Nc2ccc(F)c(Cl)c2)CC1`: the Inhibition in the test on Plasmodium falciparum [1] amounted to 100%; in the test with Plasmodium falciparum [2] it was 33%; in the test on HepG2, 33%.

For the molecule `CN1CCC(C(=O)Nc2cccc(-c3ccc(-c4nc5ccccc5[nH]4)cc3)c2)CC1`, the Inhibition with Plasmodium falciparum [1] turned out to be 82%; in the test with Plasmodium falciparum [2], 15%; in the test with HepG2, 7%.

With `CN(C)CCCN1CCN(C(=O)c2cc3cc(-c4ccccc4)ccc3n2S(=O)(=O)c2ccccc2)CC1`, the Inhibition amounted to 100% in the test with Plasmodium falciparum [1], 94% in the test with Plasmodium falciparum [2] and 32% in the test on HepG2.

As for `c1cncc(Oc2ccc(Nc3ccnc4cc(-c5cccc(CN6CCCCC6)c5)ccc34)cc2)c1`, the Inhibition was 100% in the test with Plasmodium falciparum [1], 100% in the test with Plasmodium falciparum [2] and 33% in the test on HepG2.

For `O=C(Nc1ccc(CN2CCOCC2)cc1)c1ccc(-c2ccc(Cl)cc2)o1`, the Inhibition came to 98% with Plasmodium falciparum [1], 11% with Plasmodium falciparum [2] and 22% with HepG2.

As for `CC(C)c1ccc(NC(=O)c2ccc(CN3CCCN(CC4CCCCC4)CC3)cc2)cc1.O=C(O)C(F)(F)F`, the Inhibition in the test with Plasmodium falciparum [1] was 90%; with Plasmodium falciparum [2] it was 34%; with HepG2, 50%.
